Source: PubChem
Most compounds without a hit are left out; they make up all but 5.9% or so of the library.
FBPA coupling cs = coupling enzyme interference in Giardia aldolase counter-screen | 290,000 compounds, 0.67% hits | AID 2472 | activity change, negative = inhibition, % at 58.2 µM, hits read low | coupling enzyme system counterscreen, AmpLite Red fluorescence; in the data active = activity change below about -30%
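Counterscreen of the coupled detection system alone, without aldolase: glyceraldehyde-3-phosphate coupling enzymes plus AmpLite Red readout. Compounds at 57.5 uM final, 10 min RT preincubation, 20 min RT reaction, fluorescence 525/598 nm.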
RORg inh = blocks mouse ROR gamma transcriptional activity; P51450; Drosophila S2 Gal4-RORgamma UAS-luciferase reporter, 20 h; Potency, µM (series often up to 53.6 µM), without a hit: top-dose activity change, negative = inhibition, actives largely listed as inhibitors; 310,000 compounds, 5.4% hits; AID 2551; note: potency is the fitted concentration of half-maximal effect; nearly all actives have a fitted effect of over 60% in size
Target sequence (P51450 whole entry, looked up, the tested form may be a part): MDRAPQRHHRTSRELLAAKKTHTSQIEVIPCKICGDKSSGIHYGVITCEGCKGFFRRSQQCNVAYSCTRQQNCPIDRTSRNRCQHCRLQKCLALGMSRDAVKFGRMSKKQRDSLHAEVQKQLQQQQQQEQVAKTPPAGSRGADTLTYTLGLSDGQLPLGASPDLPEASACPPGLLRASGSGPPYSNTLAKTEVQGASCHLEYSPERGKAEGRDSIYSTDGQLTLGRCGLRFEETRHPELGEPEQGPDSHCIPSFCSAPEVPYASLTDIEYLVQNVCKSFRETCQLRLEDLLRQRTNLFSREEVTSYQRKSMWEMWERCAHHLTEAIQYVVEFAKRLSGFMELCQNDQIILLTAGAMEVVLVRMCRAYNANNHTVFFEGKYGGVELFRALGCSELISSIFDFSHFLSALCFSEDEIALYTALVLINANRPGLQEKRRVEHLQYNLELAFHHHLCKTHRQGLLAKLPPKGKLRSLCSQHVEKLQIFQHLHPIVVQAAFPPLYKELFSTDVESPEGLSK
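In this cell-based reporter format, copper sulfate (700 uM final) drives Gal4–ROR gamma fusion expression from a metallothionein promoter in Drosophila Schneider cells; compounds preincubated 1 hr, reporter read after 20 hr at ambient temperature.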
rTrxR1 inhibitor = rat TrxR1 inhibition; recombinant rTrxR1, NADPH fluorescence consumption, selenite substrate; O89049; Potency, µM (series often up to 114 µM), for inactives: at the top dose activity change, negative = inhibition, usual class: inhibitors; 390,000 compounds, 1% hits; note: potency is the fitted concentration of half-maximal effect; nearly all actives have a fitted effect of over 65% in size
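Rat TrxR1 (90 nM in the dispensed reagent) was pre-reduced with 400 uM NADPH for 5 min at room temperature, then incubated with compound for 15 min. After 400 uM selenite was added, NADPH fluorescence (Ex 340/Em 450 nm) was followed for 8 min.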
Gal4-VP16 FLuc = counter-screen for ROR gamma inhibitors: Gal4-VP16 reporter; Drosophila S2 Gal4-VP16 UAS-luciferase, luminescence, 20 h; Potency, µM (titrated, usually from 53.6 µM), inactives show at the highest dose activity, negative = inhibition, usual class: inhibitors; 310,000 compounds, 3.5% hits; AID 2546;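 note: Gal4-VP16 expression switched on by copper sulfate through the metallothionein promoter; potency is the fitted concentration of half-maximal effect; nearly all actives have a fitted effect of over 50% in size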
GALK inh = galactokinase (human) inhibition | P51570 | Purified GALK, Kinase-Glo residual ATP luminescence | Potency, µM (top dose mostly 57.5 µM), for the others: at the highest dose activity change, negative = inhibition, most hits filed as inhibitors | 270,000 compounds, 0.007% hits | AID 1868; note: potency is the fitted concentration of half-maximal effect
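The enzyme phosphorylates galactose (100 uM) using ATP (35 uM); inhibition is detected as higher residual ATP, quantified by bioluminescence after 1 h reaction at room temperature, pH 8.0.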
TrxR1 substrate = substrates of rat thioredoxin reductase 1. O89049. AID 588456. purified TrxR1 substrate turnover, NADPH consumption readout. 390,000 compounds, 0.01% hits. Potency, µM (top dose mostly 114 µM), for the others: at the top dose activity change, negative = substrate turnover; note: potency is the fitted concentration of half-maximal effect; nearly all actives have a fitted effect of over 50% in size
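Rat TrxR1, dispensed at 90 nM, was prereduced with 400 uM NADPH (final) for 5 min at ~22 deg C, then incubated with compound 15 min before 400 uM selenite. A first-read NADPH fluorescence drop versus no-compound background flagged substrates.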
* hit, by the source's call; [ ] = another dose, or the depositor's remark. Unless noted, calls come from the whole dose curve; as a rule, active = well fitted curve in the direction sought with a large enough effect; inconclusive = small, poorly fitted or top-dose-only effect, or another doubt; inactive = no such curve, though single readings can be large; an effect the other way counts as inactive or inconclusive. % is set by controls: 0 for no effect and ±100 for the full control effect.

Screening Cc1cccn2c(=O)c3cc(C#N)c(=NC(=O)c4ccccc4)n(Cc4ccco4)c3nc12 returned rTrxR1 inhibitor 50µM* and TrxR1 substrate 70%.
For CCNC(=O)Oc1ccc[nH]c1=O the results were FBPA coupling cs -63*, RORg inh 24%, rTrxR1 inhibitor 1%[2.29 µM], Gal4-VP16 FLuc inconclusive, GALK inh 7% and TrxR1 substrate 1%[57.1 µM].
Screening COc1ccc(N2C(S)=C(C#N)C(=O)NC2c2ccc(OC)c(OC)c2)cc1 (stereo unspecified) returned FBPA coupling cs 6, RORg inh 11µM*, rTrxR1 inhibitor -16%, Gal4-VP16 FLuc -28%, GALK inh -6% and TrxR1 substrate 5%.
Screening NC(N)=NS(=O)(=O)c1ccc(N=C2C(=O)Nc3ccccc32)cc1 returned FBPA coupling cs -3, RORg inh 7%, rTrxR1 inhibitor 2%[57.1 µM], Gal4-VP16 FLuc 1%, GALK inh -2% and TrxR1 substrate -4%[57.1 µM].
`CN(Cc1cnccn1)C(=O)C1CCC(=O)N(CCc2ccccc2)C1` (stereo unspecified) gave FBPA coupling cs -1, RORg inh 1%, rTrxR1 inhibitor 13%, Gal4-VP16 FLuc -9%, GALK inh 1% and TrxR1 substrate 3%.
Screening CC1(C)N=C(N)NC(Nc2ccccc2)=N1 returned RORg inh 3%, rTrxR1 inhibitor -10%, Gal4-VP16 FLuc -12%, GALK inh 1% and TrxR1 substrate -8%.
CCc1ccc(S(=O)(=O)Nc2ccncc2)cc1 was read as FBPA coupling cs -3, RORg inh -35%, rTrxR1 inhibitor 29%, Gal4-VP16 FLuc 6%, GALK inh 2% and TrxR1 substrate 5%.
For NCCNc1ccc([N+](=O)[O-])c(Sc2nc3ccccc3[nH]2)c1 the results were FBPA coupling cs 3, RORg inh -6%, rTrxR1 inhibitor -16%, Gal4-VP16 FLuc -13% and TrxR1 substrate -15%.
`CC(C)(C)[C@H]1COC(=O)[C@@H](Cc2ccc(F)cc2)CC/C=C/C[C@@H](CC(=O)N[C@@H](CO)Cc2ccccc2)C(=O)N1` gave rTrxR1 inhibitor 15% and TrxR1 substrate 3%[57.1 µM].
For S=c1[nH]nc(-c2cccnc2)n1/N=C/C=C/c1ccccc1 the results were FBPA coupling cs 6, RORg inh 4.5µM*, rTrxR1 inhibitor inconclusive, Gal4-VP16 FLuc inconclusive, GALK inh -2% and TrxR1 substrate -12%.
Screening COC(=O)[C@@]1(Cc2ccc(OC)cc2)[C@H]2c3cc(C(=O)N4CCCC4)n(Cc4cc(C)n(C)n4)c3C[C@H]2CN1C(=O)c1ccccc1 returned FBPA coupling cs -1, RORg inh 3% and Gal4-VP16 FLuc 1%.
CC(=O)C1=C(C)NC(SCC(=O)c2ccccc2)=C(C#N)C1c1ccco1 (stereo unspecified) was read as FBPA coupling cs -7, RORg inh 42%, Gal4-VP16 FLuc inconclusive and GALK inh 5%.
Cc1cc(C)cc(OCC(=O)N/N=C/c2ccc([N+](=O)[O-])o2)c1 was read as FBPA coupling cs -7, RORg inh 8.9µM*, rTrxR1 inhibitor -14%[57.1 µM], Gal4-VP16 FLuc inconclusive, GALK inh 3% and TrxR1 substrate 13%[57.1 µM].
Screening CCOc1cccc(C(=O)c2ccc(O)c(O)c2O)c1 returned FBPA coupling cs -22, RORg inh -32% and Gal4-VP16 FLuc 4%.
CCCc1c(C(=O)N/N=C/c2sccc2C)nnn1-c1nonc1N was read as FBPA coupling cs 1, RORg inh inconclusive, rTrxR1 inhibitor 21%[57.1 µM], Gal4-VP16 FLuc 5.6µM*, GALK inh -4% and TrxR1 substrate 1%[57.1 µM].
Screening Cc1ccccc1Nc1oc(-c2ccccc2)nc1-c1cccc2ccccc12 returned FBPA coupling cs 1, RORg inh 4% and Gal4-VP16 FLuc 2%.
`CCOc1ccc(S(=O)(=O)N2CCC(C(=O)N3CCOCC3)CC2)cc1C` gave FBPA coupling cs 6, RORg inh 24%, rTrxR1 inhibitor 20%, Gal4-VP16 FLuc -3%, GALK inh 0% and TrxR1 substrate 4%.
`Cc1nc2ccccc2n1CSc1ccccc1` gave FBPA coupling cs 1, RORg inh 14µM*, rTrxR1 inhibitor 4%[57.1 µM], Gal4-VP16 FLuc -29%, GALK inh 3% and TrxR1 substrate 6%[57.1 µM].
O=C(Nc1nc2ccc(F)cc2s1)C1CCN(S(=O)(=O)c2cc([N+](=O)[O-])ccc2Cl)CC1 was read as FBPA coupling cs -11, RORg inh inconclusive, rTrxR1 inhibitor inconclusive, Gal4-VP16 FLuc 5µM*, GALK inh 0% and TrxR1 substrate -16%.
Screening COc1ccc([C@H]2CC(=O)C=C(c3cccc(Br)c3)C2)cc1OC returned rTrxR1 inhibitor 17% and TrxR1 substrate 0%.
`Cc1ccc(C(=O)Nc2nc(=O)n(C)s2)cc1` gave FBPA coupling cs -12, RORg inh 8.9µM*, rTrxR1 inhibitor 8%, Gal4-VP16 FLuc 11µM*, GALK inh -1% and TrxR1 substrate -2%.
Screening CCn1c(COc2cccc(C)c2)nnc1SCC(=O)CC(=O)Nc1ccccc1OC returned FBPA coupling cs 7, RORg inh 10µM*, rTrxR1 inhibitor -17%, Gal4-VP16 FLuc inconclusive, GALK inh -4% and TrxR1 substrate -4%.
`COc1ccc(Nc2c3c(nc4c(-c5ccccc5)c(C)nn24)CCC3)cc1` gave FBPA coupling cs -6, RORg inh 3.2µM*, rTrxR1 inhibitor -9%, Gal4-VP16 FLuc 3.5µM*, GALK inh 1% and TrxR1 substrate -5%.
Screening S=C1NC[C@H](Cc2ccccc2)N1CC1CCN(CCCCc2ccccc2)CC1 returned rTrxR1 inhibitor 11% and TrxR1 substrate 6%.
Screening CCc1c(C(=O)N/N=C/c2ccco2)nnn1-c1nonc1N returned FBPA coupling cs 2, RORg inh inconclusive, rTrxR1 inhibitor 0%, Gal4-VP16 FLuc -4%, GALK inh -2% and TrxR1 substrate -5%.
